Bioassay records from PubChem BioAssay.
PLK1 PBD inh: inhibitors of human PLK1 polo-box domain binding; Potency, µM, for the others: max response, negative = inhibition, actives largely listed as inhibitors; Plk1 PBD binding of FITC phosphopeptide, fluorescence polarization; P53350; 360,000 tested, 2.8% active; note: series mostly up to about 57 µM; % is set by controls: 0 for no effect and ±100 for the full control effect; nearly all actives have a fitted effect of over 65% in size
USP1 inh: inhibitors of human USP1/UAF1 deubiquitinase | 390,000 tested, 0.23% active | AID 743255 | Potency, µM (highest dose often 57.1 µM), inactives show at the top dose activity change, negative = inhibition, hits mostly inhibitors | recombinant USP1/UAF1, Ub-Rhodamine cleavage fluorescence; note: % is set by controls: 0 for no effect and ±100 for the full control effect; nearly all actives have a fitted effect of over 60% in size
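1 nM enzyme complex + cpd, 15 min RT; start with Ub-Rho 150nM final; kinetic fluorescence ex 480/em 540, 6 reads q60 s. Buffer 50mM HEPES pH 7.8, 0.5mM EDTA, 0.1 mg/ml BSA, 1mM TCEP, 0.01% Tween-20.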
KAT2A inh: blocks human GCN5L2 histone acetyltransferase | 390,000 tested, 0.21% active | Potency, µM (doses to about 58.9 µM), inactives show at the highest dose activity change, negative = inhibition, most hits filed as inhibitors | GCN5L2 HAT assay, ThioGlo1 CoA-SH fluorescence; note: % is set by controls: 0 for no effect and ±100 for the full control effect
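qHTS, 1536-well. 20nM enzyme, pH 7.5 HEPES/EDTA/Tween-20 buffer; 15 min compound preinc., RT. Start: 75uM H3(1-25), 70uM AcCoA, 50uM ThioGlo1. Read Ex340/Em540 at t=0 (autofluorescence flag) and t=20 min.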
PTAP TSG101 blk: blocks PTAP/TSG101 interaction to inhibit HIV-1 budding. Q99816. Fluorescence polarization, FITC-PTAP peptide / Tsg101 binding. Potency, µM (series often up to 115 µM), for the others: at the top dose activity change, negative = inhibition, hits mostly inhibitors. AID 493005. 340,000 tested, under 10 active; active = well fitted inhibition curve with a large enough effect in the main read-out, with a control signal flat, not every such curve was filed as active; inconclusive = small, poorly fitted or top-dose-only effect, or effect the other way, or a change in a side signal; inactive = no such curve, though single readings can be large or run the other way; note: % of control where 0% means no effect
Target sequence (Q99816 whole entry, looked up): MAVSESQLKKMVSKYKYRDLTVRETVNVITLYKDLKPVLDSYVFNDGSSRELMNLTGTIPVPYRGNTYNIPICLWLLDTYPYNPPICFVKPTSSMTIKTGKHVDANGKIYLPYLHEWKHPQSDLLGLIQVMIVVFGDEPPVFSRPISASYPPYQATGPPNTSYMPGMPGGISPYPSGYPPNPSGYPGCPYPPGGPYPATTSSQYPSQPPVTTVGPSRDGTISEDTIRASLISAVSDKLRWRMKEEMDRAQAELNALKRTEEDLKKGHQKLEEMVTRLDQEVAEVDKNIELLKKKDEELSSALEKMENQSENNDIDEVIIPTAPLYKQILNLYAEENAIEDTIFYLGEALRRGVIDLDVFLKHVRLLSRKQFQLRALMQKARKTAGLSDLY
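Fluorescence polarization binding of Tsg101 binding domain (10 uM final) to FITC-labeled PTAP peptide (50 nM final) in HEPES pH 7.5 buffer with NaCl, Tween 20, EDTA, TCEP. Compounds added before peptide; binding 20 min at RT.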
VDR inh: inhibitors of human vitamin D receptor | P11473 | VDR-SRC2-3 peptide fluorescence polarization, 2 h | Potency, µM, for the others: max response, negative = inhibition, actives largely listed as inhibitors | 400,000 tested, 0.93% active | AID 504847; note: % is set by controls: 0 for no effect and ±100 for the full control effect
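Two reagent solutions held at 4 deg C in the dark were dispensed, compounds pinned at 23 nl, and the mixture incubated 2 h at room temperature. Read-out: fluorescence polarization of VDR–SRC2-3 peptide binding.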
The depositor's hits bear a star. Most compounds without a hit are left out; they make up all but 3% or so of the library. Unless noted, calls come from the whole dose curve; as a rule, active = well fitted curve in the direction sought with a large enough effect; inconclusive = small, poorly fitted or top-dose-only effect, or another doubt; inactive = no such curve, though single readings can be large; an effect the other way counts as inactive or inconclusive. Potency is the fitted concentration of half-maximal effect.

What do the screens show for `COc1ccc(S(=O)(=O)NC2CCCCC2)cc1-n1cnnn1`?
PLK1 PBD inh: 27µM*; USP1 inh: -5%; KAT2A inh: 1%; PTAP TSG101 blk: -2%; VDR inh: -16%

How did COc1ccccc1N1CCN(S(=O)(=O)c2c(C)nc3sc(C)c(C)n3c2=O)CC1 do in these assays?
USP1 inh: -12%; KAT2A inh: -5%; VDR inh: 9%

How did COCCn1cnnc1SCC(=O)Nc1sc2c(c1C#N)CCC2 do in these assays?
PLK1 PBD inh: -7%; USP1 inh: -2%; KAT2A inh: -4%; PTAP TSG101 blk: 0%; VDR inh: -10%

What do the screens show for `CCOc1ccc(Nc2nc3cc(S(=O)(=O)N(CC)CC)ccc3o2)cc1`?
PLK1 PBD inh: 5.3µM*; USP1 inh: -18%; KAT2A inh: -12%; PTAP TSG101 blk: -3%; VDR inh: 79µM*

How did COC(=O)CCC(=O)OC1(C)C(=O)C2=CN(Cc3ccc(OC)cc3)C(c3ccc(OC)cc3)=CC2=C(Br)C1=O (stereo unspecified) do in these assays?
PLK1 PBD inh: inconclusive; USP1 inh: -22%; PTAP TSG101 blk: -8%; VDR inh: inconclusive

What do the screens show for `C=CC(C1=CC(=O)C(OC)=CC1=O)c1ccc(O)cc1` (stereo unspecified)?
KAT2A inh: 12%; VDR inh: -18%

What do the screens show for `CCN(Cc1nc(-c2cccc(C)c2)no1)S(=O)(=O)c1ccc(C)cc1`?
USP1 inh: -14%; KAT2A inh: -8%; VDR inh: 3%

How did CCn1ccnc1CN(C)Cc1cn[nH]c1-c1ccc(OC)c(F)c1 do in these assays?
PLK1 PBD inh: -14%; USP1 inh: -2%; KAT2A inh: -2%; PTAP TSG101 blk: 4%; VDR inh: -6%

How did OCC[C@@H]1C[C@H](O)[C@@H](O)[C@]2(OCc3cc(C(F)(F)F)ccc32)O1 do in these assays?
PLK1 PBD inh: -12%

What do the screens show for `CCOc1ccc(NC(=O)CC2C(=O)N(CC)C(=S)N2CCNC(C)=O)cc1` (stereo unspecified)?
PLK1 PBD inh: -4%; USP1 inh: -8%; KAT2A inh: 1%; PTAP TSG101 blk: 0%; VDR inh: 6%

Results for O=c1c2ccccc2nc(N/N=C/c2c(O)ccc3ccccc23)n1O ?
PLK1 PBD inh: 30µM*; USP1 inh: -10%; KAT2A inh: -20%; PTAP TSG101 blk: -3%; VDR inh: 10%

Results for Cc1ccc(S(=O)(=O)N2CCC(c3nnc(-c4cccc(C)c4)o3)CC2)cc1 ?
USP1 inh: inconclusive; KAT2A inh: -7%; VDR inh: inconclusive

What do the screens show for `Cc1cc2oc(=O)cc(CSc3nnc(-c4cccs4)o3)c2cc1C(C)C`?
PLK1 PBD inh: 24µM*; USP1 inh: -7%; KAT2A inh: -6%; PTAP TSG101 blk: 4%; VDR inh: -17%

What do the screens show for `Clc1ccccc1-c1nn2c(Cn3cnc4ccccc43)nnc2s1`?
PLK1 PBD inh: 24µM*; USP1 inh: -19%; KAT2A inh: 0%; PTAP TSG101 blk: -5%; VDR inh: -23%

What do the screens show for `c1csc(Cc2nn3c(-c4n[nH]c5c4CCC5)nnc3s2)c1`?
PLK1 PBD inh: 2.7µM*; USP1 inh: -13%; KAT2A inh: inconclusive; PTAP TSG101 blk: -1%; VDR inh: -19%

What do the screens show for `c1ccc2oc(-c3csc(NCC4CCCO4)n3)cc2c1` (stereo unspecified)?
PLK1 PBD inh: -25%; USP1 inh: -2%; KAT2A inh: -4%; PTAP TSG101 blk: 0%; VDR inh: 79µM*

How did COc1ccc(OC)c(NC(=O)CSc2nnc(CNC(=O)c3ccco3)o2)c1 do in these assays?
PLK1 PBD inh: 30µM*; USP1 inh: -21%; KAT2A inh: 2%; PTAP TSG101 blk: -7%; VDR inh: 4%

Results for CCC1(C)CC2(CCCN(CCC(=O)c3ccccc3)C2)CCO1 (stereo unspecified) ?
PLK1 PBD inh: inconclusive; USP1 inh: -21%; KAT2A inh: -12%; PTAP TSG101 blk: -4%; VDR inh: 2%

What do the screens show for `Cc1ccc(-c2cc(C(F)(F)F)n3ncc(C(=O)O)c3n2)cc1`?
PLK1 PBD inh: 30µM*; USP1 inh: -8%; KAT2A inh: -3%; PTAP TSG101 blk: -3%; VDR inh: -22%

What do the screens show for `Cc1ccccc1-c1nn[nH]n1`?
PLK1 PBD inh: -5%; USP1 inh: -3%; KAT2A inh: 0%; PTAP TSG101 blk: -3%; VDR inh: -17%
